Screening data: PubChem, National Center for Advancing Translational Sciences (NCATS)
GLP-1R agonist: GLP-1 receptor (human) agonism; 380,000 compounds, 0.007% hits; Potency, µM (highest dose often 45.6 µM), inactives show top-dose activation, hits mostly activators; HEK293 GLP-1R CRE-luciferase, luminescence, 4-6 h; cells express a hypersensitive GLP-1R form; AID 624172; P43220; also: % of control where 0% means no effect
Target sequence (P43220 whole entry, looked up): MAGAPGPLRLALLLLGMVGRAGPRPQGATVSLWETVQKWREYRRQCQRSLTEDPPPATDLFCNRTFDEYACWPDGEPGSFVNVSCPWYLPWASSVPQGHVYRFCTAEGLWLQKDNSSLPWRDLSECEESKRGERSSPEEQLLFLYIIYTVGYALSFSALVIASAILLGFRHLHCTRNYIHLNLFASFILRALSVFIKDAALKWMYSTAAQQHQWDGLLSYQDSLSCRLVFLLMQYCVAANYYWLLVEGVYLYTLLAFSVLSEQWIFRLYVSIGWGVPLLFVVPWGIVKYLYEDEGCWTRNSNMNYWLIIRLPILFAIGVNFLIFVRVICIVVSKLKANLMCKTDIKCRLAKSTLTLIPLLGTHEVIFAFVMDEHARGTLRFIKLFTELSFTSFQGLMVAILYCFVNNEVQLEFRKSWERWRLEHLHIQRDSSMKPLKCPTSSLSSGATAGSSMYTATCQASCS
12-LOX inh: inhibitors of human 12S-lipoxygenase ALOX12; P18054; purified 12hLO, xylenol orange hydroperoxide absorbance; Potency, µM (titrated, usually from 108 µM), for inactives: top-dose activity change, negative = inhibition, most hits filed as inhibitors; 580,000 compounds, 1.1% hits; AID 1671190; also: % is scaled to controls: 0 for no effect and ±100 for the full control effect
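Purified human 12hLO (150 nM final) in 25 mM Hepes, 0.01% Triton X-100, pH 7.0 was preincubated 15 min at room temperature with compound. Then 40 uM arachidonic acid was added, 30 min. Hydroperoxide was read by Fe-XO absorbance ratio 573/405 nm.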
GRP78 ERSR act: ER stress response induction in glioma | 420,000 compounds, 0.02% hits | Potency, µM, for inactives: top-dose activation, actives largely listed as activators | U87-MG GRP78 promoter luciferase reporter, 16 h | AID 602332; also: series mostly up to about 76 µM; % of control where 0% means no effect; nearly all actives have a fitted effect of over 35% in size
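ERSR induction read as luciferase luminescence (Bright-Glo, 10 min at room temperature) in stably transfected human U87-MG glioma cells exposed to compounds for 16 h, using GRP78 as sensor.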
GLP1R inv ag: inverse agonists of human GLP-1 receptor; 410,000 compounds, 1.6% hits; Potency, µM (highest dose often 38.3 µM), without a hit: at the highest dose activity change, negative = inhibition, hits mostly inhibitors; AID 624417; HEK293 GLP-1R CRE-luciferase, luminescence, 24 h; GLP-1R form is constitutively active; also: % is scaled to controls: 0 for no effect and ±100 for the full control effect; nearly all actives have a fitted effect of over 55% in size
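Stable HEK293 clone (constitutively active GLP-1R + cAMP-response luciferase); 200 cells/uL plated, 12 h pre-culture, compound 24 hr, 37 deg C/5% CO2; detection reagent 12 min RT; luminescence.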
GLS inhibitor: blocks human kidney-isoform glutaminase activity | Potency, µM (titrated, usually from 45.5 µM), for the others: at the highest dose activity change, negative = inhibition, most hits filed as inhibitors | AID 624170 | 410,000 compounds, 0.21% hits | O94925 | GLS enzymatic activity, qHTS titration; also: % is scaled to controls: 0 for no effect and ±100 for the full control effect
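Enzyme dispensed in phosphate buffer (45 mM, pH 8.2, 0.02% Tween-20), compounds pinned in, then 1 mM L-glutamine solution and the glutamate oxidase–HRP–Amplex Red mix added; fluorescence read immediately and again after 30 min at room temperature.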
PTHR1 ag: agonists of human PTHR1 parathyroid hormone receptor; 410,000 compounds, 0.075% hits; AID 743266; Q03431; Potency, µM (top dose mostly 115 µM), for inactives: at the top dose activation, usual class: activators; HEK293 GP2 PTHR1 cells, GloSensor cAMP luminescence, 1 h; also: nearly all actives have a fitted effect of over 55% in size
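HEK-293-derived GP2 cells expressing PTHR1 and a GloSensor cAMP reporter, 3,000/well, plated overnight, given luciferin plus IBMX (each 0.5 mM as added) for 1 h at 37 °C, then compound for 1 h at 37 °C. Luminescence was read after 15 min at room temperature.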
The depositor's hits bear a star; i = inactive; ? = inconclusive; nt = not tested or not shown; [ ] = dose if it differs, or a comment. Hits are enriched below; roughly 2.3% of the tested compounds scored in any of these assays. Calls follow the shape of the dose curve; as a rule, active = well fitted curve in the direction sought with a large enough effect; inconclusive = small, poorly fitted or top-dose-only effect, or another doubt; inactive = no such curve, though single readings can be large; an effect the other way counts as inactive or inconclusive. Potency is read from the fitted curve at half-maximal effect.

SMILES	GLP-1R agonist	12-LOX inh	GRP78 ERSR act	GLP1R inv ag	GLS inhibitor	PTHR1 ag
Cc1oc(-c2cccs2)nc1CC(=O)N1CCN(CC(=O)N2CCCCC2)CC1	nt	7.6%	nt	nt	nt	nt
Clc1cccc(N2Cc3cc(-c4ccccc4)ccc3-n3nncc3C2)c1	-11.1%	-54.6%	-10.6%	-7.5%	34.6%	-18.2%
COC[C@H]1C[C@@H](NC2CCOCC2)[C@H](O)[C@@H]1O	nt	31.4%[176 µM]	nt	nt	nt	nt
CCN(CC)c1ccc(/C=C2\C(=O)NC(=O)N(Cc3ccco3)C2=O)cc1	-8.1%	44.7µM*	-5.1%	-6.9%	17.8%	i
COC(=O)C1=C(C)N[C@]2(C)C[C@H]1c1ccccc1O2	nt	-8.7%	nt	nt	nt	nt
N=C(N)c1c(O)n(C2CCCCC2)c(=O)n(C2CCCCC2)c1=O	-38.3%	0.0%	-14.4%	4.47µM*	0.3%	-8.0%
CC(=O)OC1CC2(O)[C@@H]3CCC4CC(OC5CC(O)C(OC6CC(O)C(OC7CC(O)C(O)C(C)O7)C(C)O6)C(C)O5)CCC4(C)[C@H]3CCC2(C)C1C1=CC(=O)OC1 (some centres undefined)	nt	-65.6%	nt	nt	nt	nt
C[C@]12CC[C@@H]3c4ccc(OC(=O)N(CCCl)CCCl)cc4CC[C@H]3[C@@H]1CC[C@@H]2OP(=O)(O)O	1.1%	21.7µM*	-1.5%	nt	2.5%	nt
CC/C(=N\Nc1ccccc1)c1c(O)n(-c2ccc(OC)cc2)c(=O)[nH]c1=O	0.7%	0.0%	2.1%	?	10µM*	-29.7%
O=[N+]([O-])/C=C\c1ccc2c(c1)OCO2	nt	11.2µM*	nt	nt	nt	nt
CCCn1c(C)c(C(=O)OCc2ccccc2)c2cc(O)ccc21	nt	35.5µM*	nt	nt	nt	nt
O=C(COc1ccc(F)cc1)N1CCN(Cc2cc(=O)n3nc(-c4ccc(F)cc4)sc3n2)CC1	nt	-13.6%	nt	nt	nt	nt
COc1cccc2c1C(=O)c1c(O)c3c(c(O)c1C2=O)CC(O)(C(C)=NO)CC3OC1CC(N)C(O)C(C)O1 (centres undefined)	-5.3%	0.6%	-5.1%	10µM*	6.9%	-17.1%
C=CC[n+]1c(-c2ccc(C)cc2)csc1Nc1c(C)n(C)n(-c2ccccc2)c1=O	8.1%	28.2µM*	-4.8%	?	10.2%	-14.1%
COc1cc2c(cc1Oc1cccc(N(C)C)c1)NC(=O)C21CCN(Cc2ccccc2)CC1	nt	89.1µM*	nt	nt	nt	nt
Cc1ccc(Sc2ccc(C=C3C(=O)N(C)C(=O)N(C)C3=O)o2)cc1	-18.7%	35.5µM*	-2.3%	5.8%[0.307 µM]	?	i
CN1[C@@H]2CC[C@H]1CC(O[C@@H](c1ccccc1)c1ccc(Cl)cc1)C2 (some centres undefined)	nt	54.4%	-5.4%	nt	nt	nt
CC(C)N1CCN(c2oc(C3CC3)nc2C#N)CC1	nt	-32.2%	nt	nt	nt	nt
Cc1[nH]c2c(C(C)C)cccc2c1CCN	nt	-58.9%	nt	nt	nt	nt
CCOC(=O)c1ncn2c1[C@H]1CCCN1C(=O)c1cc(OC)ccc1-2	nt	243.6%	-2.5%	nt	nt	nt
CCNC(=O)N1Cc2ccccc2-n2nncc2C1	-0.6%	-29.0%	-3.4%	5.3%	-2.3%	-21.8%
N#Cc1cc2c(cc1C(=O)c1cccs1)OCCO2	nt	-5.3%	nt	nt	nt	nt
C[C@]12CC[C@@H]3c4ccc(OC(=O)N(CCCl)CCCl)cc4CC[C@@H]3[C@H]1CC[C@@H]2OP(=O)(O)O	-6.4%	nt	-4.1%	nt	-15.0%	nt
O=c1ccc(-c2ccccc2F)c2n1C[C@H]1C[C@@H]2CN(S(=O)(=O)c2ccccc2)C1	nt	48.4%[176 µM]	nt	nt	nt	nt
CC/C(=C\C=C\[C@@H]1C=C[C@@H]2CCC[C@H]2[C@@H]1C(=O)c1ccc[nH]1)[C@@H]1O[C@@H]([C@@H](C)C(=O)O)CC[C@@H]1C	-17.2%	nt	?	2.51µM*	?	-7.2%
